Experimental data: PubChem BioAssay (NCI)
About 79,000 compounds went through this panel and 15% of them were active in at least one assay; those are over-represented in the sample as a whole. A number with no mark means an inactive call. Activity calls are given as the source filed them. Rule as the data show it: active = growth inhibition above about 70%; inactive = the rest.

How the values were obtained:
[1] = NCI Yeast Anticancer Drug Screen. Data for the rad52 strain (AID 147);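 also: 0% = growth of vehicle-treated control cultures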; settings: S. cerevisiae rad52 mutant growth inhibition, active compounds read high
Method in brief: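 DNA repair-defective yeast; compound exposure; growth scored against vehicle controls.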

[2] = NCI Yeast Anticancer Drug Screen. Data for the wt1 strain (AID 149);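 also: 0% = growth of vehicle-treated wt1 cultures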; settings: S. cerevisiae wt1 strain (SPY 50644) growth inhibition, active compounds read high
Method in brief: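 wt1 strain grown with compound or vehicle; inhibition taken from the growth difference.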

[3] = NCI Yeast Anticancer Drug Screen. Data for the rad50EPP+ strain (AID 151);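 also: 0% = growth of vehicle-treated control cultures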; settings: S. cerevisiae rad50 mutant strain, active compounds read high
Method in brief: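 rad50EPP+ yeast treated with test compounds. Readout: growth vs vehicle control.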

[4] = NCI Yeast Anticancer Drug Screen. Data for the mgt1 strain (AID 153); settings: S. cerevisiae mgt1 mutant growth inhibition, active compounds read high
Method in brief: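 Growth inhibition relative to vehicle controls was scored for the mgt1 yeast strain after compound exposure.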

[5] = NCI Yeast Anticancer Drug Screen. Data for the rad50 strain (AID 155);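 also: 0% = growth of vehicle-only cultures of the same strain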; settings: S. cerevisiae rad50 strain growth inhibition, active compounds read high
Method in brief: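 DNA repair mutant yeast, compound exposure, growth read-out; inhibition is taken relative to vehicle.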

[6] = NCI Yeast Anticancer Drug Screen. Data for the mec2-1 strain (AID 157); settings: S. cerevisiae mec2-1 strain, active compounds read high
Method in brief: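 Growth inhibition is read against vehicle-treated controls after compound exposure of the mec2-1 yeast strain, which is defective in DNA damage repair or cell cycle control.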

[7] = NCI Yeast Anticancer Drug Screen. Data for the rad14 strain (AID 159);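 also: 0% = growth of vehicle-treated control cultures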; settings: S. cerevisiae rad14 strain growth inhibition, active compounds read high
Method in brief: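 DNA repair-defective yeast, compound-exposed; % growth inhibition derived by comparison with vehicle-treated controls.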

[8] = NCI Yeast Anticancer Drug Screen. Data for the sgs1 mgt1 strain (AID 161);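 also: 0% = growth of cultures given vehicle only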; settings: S. cerevisiae sgs1 mgt1 strain, active compounds read high
Method in brief: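 Compounds are added to genetically altered yeast, and growth is compared with cultures given vehicle alone to give percent inhibition.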

[9] = NCI Yeast Anticancer Drug Screen. Data for the CLN2oe strain (AID 163);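 also: 0% = growth of vehicle-only control cultures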; settings: S. cerevisiae CLN2oe strain, active compounds read high
Method in brief: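 Compound-treated yeast; growth vs vehicle ctrl = % inhibition. Genetically altered strain (cell-cycle control).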

[10] = NCI Yeast Anticancer Drug Screen. Data for the cln2 rad14 strain (AID 165);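 also: 0% = growth equal to vehicle treated cultures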; settings: S. cerevisiae cln2 rad14 strain, active compounds read high
Method in brief: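 Growth inhibition, relative to vehicle-treated controls, is the read-out. The test organism is a yeast strain with defined genetic alterations, cln2 rad14.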

[11] = NCI Yeast Anticancer Drug Screen. Data for the bub3 strain (AID 167); settings: S. cerevisiae bub3 mutant strain, active compounds read high
Method in brief: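 In this screen, a yeast mutant lacking normal mitotic checkpoint function is challenged with compound. Relative growth versus vehicle gives the inhibition value.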

[12] = NCI Yeast Anticancer Drug Screen. Data for the wt2 strain (AID 169);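 also: 0% = growth of vehicle-treated yeast cultures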; settings: S. cerevisiae wt2 strain growth inhibition, active compounds read high
Method in brief: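 Compound exposure of yeast; growth compared with vehicle controls; inhibition reported.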

[13] = NCI Yeast Anticancer Drug Screen. Data for the mlh1 strain (AID 171);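 also: 0% = growth of vehicle-treated control cultures of the same strain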; settings: S. cerevisiae mlh1 strain growth inhibition, active compounds read high
Method in brief: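 Compounds are applied to a genetically altered yeast strain, and its growth is compared with that of vehicle-treated cultures to give percent inhibition.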

[14] = NCI Yeast Anticancer Drug Screen. Data for the sgs1 strain (AID 173);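 also: 0% = growth of vehicle-only control cultures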; settings: S. cerevisiae sgs1 mutant, active compounds read high
Method in brief: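 Compounds applied to genetically altered yeast; growth compared with vehicle-treated cultures to give % inhibition.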

[15] = NCI Yeast Anticancer Drug Screen. Data for the mlh1 rad18 strain (AID 175); settings: S. cerevisiae mlh1 rad18 strain growth inhibition, active compounds read high
Method in brief: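 Cells of a genetically altered yeast strain, deficient in DNA damage repair, were treated with compound. Their growth was then compared with that of vehicle-treated cultures to give inhibition.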

[16] = NCI Yeast Anticancer Drug Screen. Data for the rad18 strain (AID 177); settings: S. cerevisiae rad18 mutant growth inhibition, active compounds read high
Method in brief: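 Compounds are applied to a repair-deficient yeast strain, and growth is compared with that of vehicle-treated cultures to give percent inhibition.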

[17] = at 5.0 µM (retest, dose inferred, filed as 0.5)
[18] = at 50.0 µM (retest, dose inferred, filed as 5.0)

For Cc1cc(C(C)(C)CC(C)(C)C)cc(O)c1O, the growth inhibition ([1]; at 1.2 µM) was 12%, the growth inhibition ([1]; at 3.7 µM) was 34% and the growth inhibition ([1]; at 11.0 µM) was 77% (active). The growth inhibition ([1]; at 33.0 µM) was 96% (active), the growth inhibition ([1]; at 100.0 µM) was 98% (active) and the growth inhibition ([2]; at 1.2 µM) was -19%. The growth inhibition ([2]; at 3.7 µM) was 9%, the growth inhibition ([2]; at 11.0 µM) was 70% (active) and the growth inhibition ([2]; at 33.0 µM) was 94% (active). For the same compound, the growth inhibition ([2]; at 100.0 µM) was 98% (active), the growth inhibition ([3]; at 1.2 µM) was 44% and the growth inhibition ([3]; at 3.7 µM) was 69%. For the same compound, the growth inhibition ([3]; at 11.0 µM) was 79% (active), the growth inhibition ([3]; at 33.0 µM) was 83% (active) and the growth inhibition ([3]; at 100.0 µM) was 88% (active). The growth inhibition ([4]; at 1.2 µM) was 23%, the growth inhibition ([4]; at 3.7 µM) was 40% and the growth inhibition ([4]; at 11.0 µM) was 87% (active). For the same compound, the growth inhibition ([4]; at 33.0 µM) was 97% (active), the growth inhibition ([4]; at 100.0 µM) was 98% (active) and the growth inhibition ([5]; at 1.2 µM) was -7%. The growth inhibition ([5]; at 3.7 µM) was 12%, the growth inhibition [5, 17] was 95% (active) and the growth inhibition ([5]; at 11.0 µM) was 69%. For the same compound, the growth inhibition ([5]; at 33.0 µM) was 93% (active), the growth inhibition [5, 18] was 99% (active) and the growth inhibition ([5]; at 50.0 µM) was 92% (active). For the same compound, the growth inhibition ([5]; at 100.0 µM) was 97% (active), the growth inhibition ([6]; at 1.2 µM) was 29% and the growth inhibition ([6]; at 3.7 µM) was 37%. The growth inhibition [6, 17] was 97% (active), the growth inhibition ([6]; at 11.0 µM) was 72% (active) and the growth inhibition ([6]; at 33.0 µM) was 95% (active). The growth inhibition [6, 18] was 100% (active), the growth inhibition ([6]; at 50.0 µM) was 91.9% (active) and the growth inhibition ([6]; at 100.0 µM) was 99% (active). For the same compound, the growth inhibition ([7]; at 1.2 µM) was -7%, the growth inhibition ([7]; at 3.7 µM) was 9% and the growth inhibition ([7]; at 11.0 µM) was 80% (active). The growth inhibition ([7]; at 33.0 µM) was 93% (active), the growth inhibition ([7]; at 100.0 µM) was 97% (active) and the growth inhibition [8, 17] was 4%. For the same compound, the growth inhibition [8, 18] was 97% (active), the growth inhibition ([9]; at 1.2 µM) was 2% and the growth inhibition ([9]; at 3.7 µM) was 35%. The growth inhibition ([9]; at 11.0 µM) was 81% (active), the growth inhibition ([9]; at 33.0 µM) was 97% (active) and the growth inhibition ([9]; at 100.0 µM) was 98% (active). For the same compound, the growth inhibition [10, 17] was 37%, the growth inhibition [10, 18] was 95% (active) and the growth inhibition ([11]; at 1.2 µM) was 1%. The growth inhibition ([11]; at 3.7 µM) was 19%, the growth inhibition [11, 17] was 21% and the growth inhibition ([11]; at 11.0 µM) was 74% (active). The growth inhibition ([11]; at 33.0 µM) was 97% (active), the growth inhibition [11, 18] was 99% (active) and the growth inhibition ([11]; at 100.0 µM) was 98% (active). For the same compound, the growth inhibition ([12]; at 1.2 µM) was 2%, the growth inhibition ([12]; at 3.7 µM) was 27% and the growth inhibition ([12]; at 11.0 µM) was 71% (active). For the same compound, the growth inhibition ([12]; at 33.0 µM) was 89% (active), the growth inhibition ([12]; at 100.0 µM) was 54% and the growth inhibition ([13]; at 1.2 µM) was 6%. The growth inhibition ([13]; at 3.7 µM) was 20%, the growth inhibition ([13]; at 11.0 µM) was 85% (active) and the growth inhibition ([13]; at 33.0 µM) was 88% (active). For the same compound, the growth inhibition ([13]; at 100.0 µM) was 99% (active), the growth inhibition ([14]; at 1.2 µM) was 14% and the growth inhibition ([14]; at 3.7 µM) was 35%. For the same compound, the growth inhibition ([14]; at 11.0 µM) was 82% (active), the growth inhibition ([14]; at 33.0 µM) was 92% (active) and the growth inhibition ([14]; at 100.0 µM) was 97% (active). For the same compound, the growth inhibition [15, 17] was 83% (active), the growth inhibition [15, 18] was 100% (active) and the growth inhibition ([15]; at 50.0 µM) was 92% (active). For the same compound, the growth inhibition ([16]; at 1.2 µM) was 5%, the growth inhibition ([16]; at 3.7 µM) was 23% and the growth inhibition ([16]; at 11.0 µM) was 88% (active). For the same compound, the growth inhibition ([16]; at 33.0 µM) was 96% (active) and the growth inhibition ([16]; at 100.0 µM) was 98% (active).
